Experimental findings from PubChem BioAssay (NCI) are described below.

About 83,000 compounds went through this panel and 20% of them were active in at least one assay; those are over-represented in the sample as a whole.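 Cells were grown in 96-well plates and exposed to the test compound at a single concentration for 48 hours; results are reported as percent growth, with values below 10 considered active.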 Values without a mark were called inactive. Activity calls are given as the source filed them.

Holding throughout (experiment): NCI-60 one-dose screen, 48 h (100 = growth as untreated, 0 = no growth, -100 = all killed)
Common to all, as to conditions: 10 µM unless noted

Experiment [1] relates to HCT-15 colon.
Experiment [2] relates to HT29 colon.
In experiment [3] the test system is SNB-75 CNS.
The subject of experiment [4] is SNB-19 CNS.
The subject of experiment [5] is U251 CNS.
Experiment [6] relates to PC-3 prostate.
The test system of experiment [7] is SK-MEL-5 melanoma.
In experiment [8] the test system is LOX IMVI melanoma.
Experiment [9] concerns SK-MEL-28 melanoma.
Experiment [10] relates to SK-MEL-2 melanoma.
The test system of experiment [11] is EKVX NSCLC.
Experiment [12] deals with SN12C renal.
Experiment [13] has as its system UO-31 renal.
For experiment [14], the system named is ACHN renal.
For experiment [15], the system named is CAKI-1 renal.
Experiment [16] has as its system A498 renal.
Experiment [17] concerns UACC-62 melanoma.
Experiment [18] relates to TK-10 renal.
In experiment [19] the test system is CCRF-CEM leukemia.
Experiment [20] relates to MOLT-4 leukemia.

On to `COc1cc(C2C3=C(COC3=O)N(CCO)c3cc4c(cc32)OCO4)cc(OC)c1OC` (stereo unspecified), for which the growth was 18.1% in [1]; 0.994% (active) in [2]; 51% in experiment [3]; -2.19% (active) in experiment [4]; 2.92% (active) in [5]; 19.6% in experiment [6]. Moreover, the growth in [7] was -42.2% (active); in [8] it was 26.1%; in experiment [9], 44.7%; in experiment [10], 24.7%; in [11], 35.2%; in [12], 16.8%. Besides, the growth was 45.8% in experiment [13], 40.1% in experiment [14], 50.6% in [15] and -19.6% (active) in experiment [16].

Turning to `CCCOc1ccc(/C=N/Nc2cc(C)nc3ccc(Br)cc23)cc1`, the growth was -20.9% (active) in experiment [1]; 26.5% in experiment [2]; 105% in experiment [3]; 101% in experiment [4]; 25.7% in experiment [5]; 100% in [7]. For the same compound, the growth in [17] was 96.1%; in [8], 59.9%; in experiment [9], 102%; in [10] it was 93%; in experiment [11], 81.7%; in experiment [12], 84.4%. Further, the growth was 72.6% in [13]; 111% in experiment [18]; 97.7% in experiment [14]; 91.3% in [15]; 28.3% in experiment [19]; 73.9% in experiment [20].

For `COc1cc(/C=C2\COc3ccc(-c4ccccc4)cc3C2=O)cc(OC)c1`, the growth in experiment [1] was 61.3%; in experiment [2] it was 60.7%; in experiment [3] it was 51.8%; in experiment [4] it was 98.9%; in experiment [5], 75.8%; in [6] it was 57.9%. Also, the growth in experiment [7] is 86.3%; in experiment [8] it was 71.9%; in experiment [9], 97.7%; in experiment [10], 83.9%; in experiment [11], 102%; in experiment [12] it was 80.5%. Moreover, the growth in [13] was 77.1%; in experiment [18], 103%; in experiment [14], 88.7%; in [16], 95.5%; in experiment [19], 20.3%; in experiment [20], 30.7%.

On to `N#C/C(=C\c1ccc(C(F)(F)F)cc1)c1cc2ccccc2[nH]1`, for which the growth is 92.5% in experiment [1]; 99.7% in [2]; 89% in [3]; 102% in experiment [4]; 105% in experiment [5]; 95.6% in experiment [7]. Moreover, the growth in experiment [17] was 95.1%; in [8], 99.7%; in [9], 102%; in experiment [10], 96.1%; in experiment [11], 97.6%; in [12], 99.2%. In addition, the growth in experiment [18] was 140%; in experiment [14], 104%; in experiment [15] it was 83.6%; in experiment [16], 90.3%; in experiment [19], 98.1%; in experiment [20], 91.5%.

As to `Cc1nn(-c2ccccc2)c(Oc2c(Cl)cccc2Cl)c1/C=N/N=c1\sc2ccccc2n1C`, the growth in experiment [1] is 25.3%; in [2], 33.7%; in [3], 86.4%; in experiment [4], 49.7%; in [5], 28.5%; in [7], 20.2%. In addition, the growth in experiment [17] was 36.2%; in [8] it was 26%; in experiment [9] it was 64.1%; in experiment [10], 80%; in experiment [11], 77.9%; in experiment [12] it was 59.1%. Also, the growth in experiment [18] is 85.7%; in [14] it was 43.7%; in experiment [15], 36.4%; in [19] it was 40.7%; in [20] it was 18.6%.

As to `COc1ccc(-c2nc(S(=O)(=O)c3ccccc3)c(S(=O)CC(=O)N3CCC(C)CC3)o2)cc1` (stereo unspecified), the growth in experiment [1] was -48.5% (active); in [2], 11%; in experiment [3], 72%; in [4] it was 57.6%; in experiment [5] it was 66.2%; in experiment [7], 72.8%. Moreover, the growth in experiment [17] is 17.9%; in experiment [8] it was -4.12% (active); in experiment [9] it was 19.2%; in experiment [10], 67.9%; in experiment [11] it was 65.7%; in [12] it was -33.3% (active). In addition, the growth in experiment [13] is -65.9% (active); in experiment [18], 33.1%; in experiment [14], -29.8% (active); in [15], 34.5%; in [16], 83.8%; in experiment [19] it was 1.85% (active).

On to `Cc1nc2ccc(Cl)cn2c1-c1nnc(SCc2ccc([N+](=O)[O-])cc2)o1`, for which the growth in [1] is 60.3%; in experiment [2] it was 83.9%; in [3] it was 39.8%; in experiment [4], 39.8%; in [5] it was 57.7%; in experiment [7], 43.8%. Moreover, the growth was 46.3% in experiment [17]; 69.3% in [8]; 40.2% in [9]; 84.9% in experiment [10]; 65.3% in experiment [11]; 48.4% in experiment [12]. For the same compound, the growth is 39.5% in [13]; 91.3% in [18]; 31.3% in experiment [14]; 65.7% in [15]; 48.7% in experiment [16]; 116% in experiment [19]. Besides, in experiment [20], the growth was 93.7%.

For the compound `c1ccc2c(-c3c[nH]c4ccccc34)c3c(cc2c1)[nH]c1ccccc13`, the growth in [1] was 47%; in [2], 72.5%; in experiment [3] it was 38.4%; in experiment [4], 90.9%; in experiment [5], 70.1%; in experiment [7] it was 67.3%. The growth in experiment [17] was 68.3%; in experiment [8], 60.1%; in experiment [9], 75.3%; in experiment [10], 50.6%; in [11], 77.4%; in experiment [12], 80.8%. For the same compound, the growth is 58.3% in experiment [13]; 62.1% in [14]; 63% in experiment [15]; 43.9% in [19]; 38.2% in experiment [20].
